The list is not random: actives were taken first. Their share in the collection is about 1.4%.
EBNA-1 inhibitor: blocks EBNA-1 binding to DNA; actives 0.34% (n = 300,000); EBNA-1 DNA binding, fluorescence polarization; inhibition, % at 14.8 µM; AID 1950; in the data active = inhibition above about 28%
LYPLA2 counter: counter-screen for PME1 inhibitors: inhibitors of human LYPLA2. actives 0.38% (n = 320,000). O95372. recombinant LYPLA2, FP-Rh probe fluorescence polarization. AID 2177. inhibition, % at 5.9 µM;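 active = inhibition above the screen-wide mean plus 3 SD, limit set per campaign, cut at about 26% in these data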
Target sequence (O95372 whole entry, looked up): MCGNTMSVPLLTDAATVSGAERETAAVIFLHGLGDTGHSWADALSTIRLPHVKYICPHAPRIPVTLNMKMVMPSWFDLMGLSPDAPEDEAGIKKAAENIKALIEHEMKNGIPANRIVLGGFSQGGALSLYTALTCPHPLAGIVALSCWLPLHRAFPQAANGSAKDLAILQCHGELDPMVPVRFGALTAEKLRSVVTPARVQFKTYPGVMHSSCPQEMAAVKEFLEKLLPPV
LYPLA1 inh: counter-screen for PME1 inhibitors: inhibitors of human LYPLA1. actives 0.16% (n = 320,000). AID 2174. inhibition, % at 5.9 µM. recombinant LYPLA1, FP-Rh probe fluorescence polarization;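 active = inhibition above the mean of all tested compounds plus 3 SD, set per campaign, cut at about 14% in these data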;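 note: inhibitors block serine hydrolase probe labeling of LYPLA1 so polarization falls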
ZTA DNA inh: ZTA (EBV) inhibition in EBNA-1 counter-screen; inhibition, % at 11 µM; P03206; ZTA-DNA binding, fluorescence polarization; actives 0.15% (n = 320,000); in the data active = inhibition above about 33%
Target sequence (P03206 whole entry, looked up): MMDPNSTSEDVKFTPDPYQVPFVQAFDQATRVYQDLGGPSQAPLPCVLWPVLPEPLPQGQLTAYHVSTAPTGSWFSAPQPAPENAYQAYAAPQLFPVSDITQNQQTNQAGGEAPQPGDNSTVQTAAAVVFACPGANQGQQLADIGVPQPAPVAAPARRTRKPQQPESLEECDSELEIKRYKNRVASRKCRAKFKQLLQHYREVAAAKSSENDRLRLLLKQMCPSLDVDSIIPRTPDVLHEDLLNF
LANA-H2B inh: blocks KSHV LANA binding to histone H2A/H2B. Q9QR71. cell-free LANA-H2A/H2B peptide, fluorescence polarization. inhibition, % (concentration not given with the values). actives 0.6% (n = 320,000). AID 2629; in the data active = inhibition mostly above about 10%, no sharp cut-off; inactive = mostly below about 6.7%
EBNA-1 confirm: EBNA-1 (EBV) inhibition, confirmation | AID 2292 | inhibition, % at 14.8 µM | actives 35% (n = 830) | shares compounds with EBNA-1 inhibitor | Recombinant EBNA-1 DBD, Cy5-DNA fluorescence polarization;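 active = mean inhibition across replicates above a set limit taken from the earlier primary screen, cut at about 28% in these data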
ZTA DNA inh trip: counter-screen for EBNA-1 inhibitors: Epstein-Barr virus ZTA inhibitors, triplicate; shares compounds with EBNA-1 inhibitor; Zta-ZRE DNA binding, Cy5 fluorescence polarization; inhibition, % at 11.1 µM; 830 tested, under 10 active;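 active = mean inhibition over triplicates above a set limit taken from the primary EBNA-1 screen, cut at about 37% in these data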;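 note: purified full length Zta protein with Cy5 labeled ZRE DNA probe; inhibitors lower polarization by freeing the labeled DNA probe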
Of the large screens only hits and unclear results are named; the others gave an inactive call (follow-up assays come after a bar, where shown); ! = a repeat was not active.

COc1ccc(NS(=O)(=O)c2ccc(O)c(NC(=O)c3ccc(S(=O)(=O)N4CCCCCC4)cc3)c2)cc1	EBNA-1 inhibitor 28 | EBNA-1 confirm inactive | ZTA DNA inh trip inactive
Nc1cc(=O)[nH]c(SCC(=O)Nc2cccc(Cl)c2)n1	none
N#C/C(=C\c1cn(Cc2ccccc2F)c2ccccc12)C(=O)NCc1ccco1	EBNA-1 inhibitor 62 | EBNA-1 confirm 57 | ZTA DNA inh trip inactive
O=c1c2ccccc2nnn1CSc1nnc(Nc2ccccc2)s1	EBNA-1 inhibitor 36 | EBNA-1 confirm inactive | ZTA DNA inh trip inactive
COc1ccc(NCC(=O)NN=C2CCS(=O)(=O)c3ccc(F)cc32)cc1	none (no result: EBNA-1 inhibitor, LYPLA2 counter, LYPLA1 inh, ZTA DNA inh)
CN(c1ccc(OCC(=O)Nc2nc3ccccc3s2)cc1)S(=O)(=O)c1ccccc1	EBNA-1 inhibitor 47 | EBNA-1 confirm inactive | ZTA DNA inh trip inactive
COC(=O)C(C(=O)OC)c1ccc(NC(=O)c2cccc(Cl)c2)cc1	EBNA-1 inhibitor 60.4 (no result: LANA-H2B inh) | EBNA-1 confirm 48.7 | ZTA DNA inh trip inactive
COc1ccccc1N(C)S(=O)(=O)c1ccc(C(=O)NC2=NCCS2)cc1	EBNA-1 inhibitor 45.2 | EBNA-1 confirm inactive | ZTA DNA inh trip inactive
CCOC(=O)N1CCC(N2CCN(C3CCCC3)C(CCO)C2)CC1 (stereo unspecified)	none
CC1CCCC(NC(=O)C2CCN(S(=O)(=O)N3CCOCC3)CC2)C1C (stereo unspecified)	none
Cc1cc(C)n(/N=C/c2c[nH]c3ccccc23)c(=O)c1C#N	EBNA-1 inhibitor 28 | EBNA-1 confirm inactive | ZTA DNA inh trip inactive
O=C(COC(=O)c1ccc(O)cc1O)Nc1ccc(Cl)cn1	none
COc1ccc(S(=O)(=O)N2CCCCC2)cc1NC(=O)c1cccs1	EBNA-1 inhibitor 35 | EBNA-1 confirm 32 | ZTA DNA inh trip inactive
Cc1ccc(SCC(=O)Nc2nnc(C(C)(C)C)s2)cc1	none
C/C(=N\NC(=O)c1c(Br)c(C)nn1C)c1ccc(NC(=O)c2ccoc2C)cc1	EBNA-1 inhibitor 62.5 | EBNA-1 confirm 72.4 | ZTA DNA inh trip inactive
CN1/C(=C\C=Nc2ccc3ccccc3c2)C(C)(C)c2ccccc21	none
N=C1/C(=C\c2ccc(-c3cccc(C(=O)O)c3)o2)C(=O)N=C2SC=C(c3ccccc3)N12	EBNA-1 inhibitor 32 | EBNA-1 confirm 36 | ZTA DNA inh trip inactive
Cc1ccccc1Nc1nnc(SCC(=O)NC(=O)Nc2ccc3c(c2)OCCO3)s1	none
CCOC(=O)C1(Cc2cccc(OC)c2)CCN(C/C=C/c2ccc(OC)cc2)CC1	none
CC1(c2ccccc2)NC(=O)N(CCN2C(=O)c3ccccc3C2=O)C1=O (stereo unspecified)	EBNA-1 inhibitor 59 | EBNA-1 confirm inactive | ZTA DNA inh trip inactive
CC(OC(=O)/C=C/c1ccc2ccccc2n1)C(=O)NCc1ccccc1 (stereo unspecified)	none
Cc1ccc2[nH]c(=O)c(CN(Cc3cccs3)C(=S)NCC3CCCO3)cc2c1 (stereo unspecified)	EBNA-1 inhibitor 44 | EBNA-1 confirm inactive | ZTA DNA inh trip inactive
O=C(CSc1n[nH]c(-c2ccco2)n1)Nc1sc2c(c1C(=O)Nc1ccccc1)CCCC2	EBNA-1 inhibitor 36.3 | EBNA-1 confirm inactive | ZTA DNA inh trip inactive
CCC(=O)/C=C1/Sc2ccc(OC)cc2N1CCO	none
COc1ccc(-n2c(SCC(=O)Nc3ccccc3)nnc2-c2ccc(NS(=O)(=O)c3ccc(C)cc3)cc2)cc1	EBNA-1 inhibitor 70.7 | EBNA-1 confirm 27.8 | ZTA DNA inh trip inactive
Cc1ccc(C)c(NC(=O)Cn2nc(-c3ccccc3)nc2-c2ccccc2)c1	EBNA-1 inhibitor 50 | EBNA-1 confirm inactive | ZTA DNA inh trip inactive
CC(OC(=O)CCCN=C1NS(=O)(=O)c2ccccc21)C(=O)NC1CCCCC1C (stereo unspecified)	none
Cc1ccc(C(=O)COC(=O)CNC(=O)CN2C(=O)c3ccccc3C2=O)cc1	EBNA-1 inhibitor 33.3 | EBNA-1 confirm 27.8 | ZTA DNA inh trip inactive
Cc1cc(C)n(-c2ccc(C(=O)OCC(=O)NC(c3ccccc3)c3ccccc3)cc2)n1	EBNA-1 inhibitor 32 | EBNA-1 confirm inactive | ZTA DNA inh trip inactive
Cc1ccc(NC(=O)C(c2ccccc2)c2ccccc2)c(O)c1	none
CCC1(CC)NC(=O)N(CC(=O)Nc2ccc(S(=O)(=O)N3CCOCC3)cc2)C1=O	none
CCOc1ccc(NC(=O)CC(=O)Nc2ccc(OCC)cc2)cc1	EBNA-1 inhibitor 42.0 | EBNA-1 confirm inactive | ZTA DNA inh trip inactive
Cc1oc2cc(OC(C)C(=O)O)ccc2c(=O)c1Oc1ccccc1 (stereo unspecified)	none
Cc1ccc(S(=O)(=O)/N=C(\N)Nc2nc(C)c3cc(C)c(C)cc3n2)cc1	EBNA-1 inhibitor 38.2 | EBNA-1 confirm inactive | ZTA DNA inh trip inactive
COC(=O)C1=C(CSc2nc3ccccc3s2)NC(=O)NC1c1ccc(F)cc1 (stereo unspecified)	EBNA-1 inhibitor 42 | EBNA-1 confirm inactive | ZTA DNA inh trip inactive
COc1ccccc1C(=O)NCCC(=O)NCC(c1ccco1)N1CCCC1 (stereo unspecified)	none (no result: EBNA-1 inhibitor)
Cc1ccc2c(c1)C1CN(C)CCC1N2C(=O)COc1ccc(N(C)C(=O)C(C)(C)C)cc1 (stereo unspecified)	none
O=[N+]([O-])C1C(c2ccccc2)=NOC1c1ccccc1O (stereo unspecified)	none
COc1ccc(Br)cc1/C=N/NC(=O)CN1CCN(Cc2ccccc2)CC1	none
Cc1cc(C)n(-c2ccc(Cl)c(C(=O)OCC(N)=O)n2)n1	EBNA-1 inhibitor 36 | EBNA-1 confirm inactive | ZTA DNA inh trip inactive
O=C(Nc1nc(-c2ccc(S(=O)(=O)N3CCCC3)cc2)cs1)c1ccco1	none
COc1ccccc1NC(=S)N(Cc1ccco1)Cc1cc2cc(C)ccc2[nH]c1=O	EBNA-1 inhibitor 42 | EBNA-1 confirm inactive | ZTA DNA inh trip inactive
CC1=CC2=NC(=O)/C(=C\c3ccc(-c4cccc(Cl)c4)o3)C(=N)N2O1	EBNA-1 inhibitor 29.4 | EBNA-1 confirm inactive | ZTA DNA inh trip inactive
COc1ccc(NC(=O)c2cccc(NC(=O)c3ccccc3)c2)cc1	EBNA-1 inhibitor 68.2 | EBNA-1 confirm inactive | ZTA DNA inh trip inactive
CCc1nnc(NC(=O)CSc2nc3cc4c(cc3cc2C)OCCO4)s1	EBNA-1 inhibitor 102.4 | EBNA-1 confirm 98.5 | ZTA DNA inh trip inactive
COc1ccccc1NC(=S)N1CCN(c2cccc(C)c2C)CC1	none
COc1ccccc1Oc1ccc(S(=O)(=O)N2CCCCC2)cc1NC(=O)CCNC(C)=O	none
CSCC(=O)N1CCCC(N2CCN(c3cccc(C(F)(F)F)c3)CC2)C1 (stereo unspecified)	none
CC1=Nc2ccc(C)cc2/C1=C/c1c(N)n2oc(C)cc2nc1=O	EBNA-1 inhibitor 28.1! | EBNA-1 confirm 32.7 | ZTA DNA inh trip inactive
COc1ccc(C(=O)COC(=O)c2ccc(NC(=O)c3ccccc3)cc2)cc1	EBNA-1 inhibitor 29.4 | EBNA-1 confirm inactive | ZTA DNA inh trip inactive

High-throughput results deposited in PubChem BioAssay by several laboratories.
